We go through 94 compounds from PubChem BioAssay AID2732 (Emory University Molecular Libraries Screening Center, 2010).

The whole screen tested about 220,000 compounds, of which about 8,200 (3.7%) were called active. Only a selection was taken, and actives are over-represented in it overall. Values without a mark were called inactive.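 The calls were made as follows: active = compounds that reduced the stress-induced luciferase reporter signal by more than about 70% of percent inhibition (limit read from the data); inactive = the rest.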

The term inhibition denotes the drop in the measured response relative to a control, in per cent.

The nature of this test: inhibitors of CHOP promoter induction, primary screen, cell-based, unfolded protein response, luciferase reporter (AID 2732).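 Also: 0% = tunicamycin plus vehicle and 100% = wells without tunicamycin.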 To be noted: CHO-K1 CHOP-promoter luciferase, tunicamycin-induced, 15-18 h; at 10 µM; hits give high values.
As to `Cc1ccc(-c2ccnc3nc(Sc4ncc(C(F)(F)F)cc4Cl)nn23)cc1`, the inhibition was 81.4% (active).

`CCOC(=O)c1ccc(N2C(=O)CC(N3CCC(C(=O)OCC)CC3)C2=O)cc1` (centres undefined): the inhibition was 1.79%.

`Cc1cccc(Cn2c(N3CCN(c4ccccc4)CC3)nc3c2c(=O)n(C)c(=O)n3C)c1`: the inhibition is 40.4%.

For `COc1ccc(-c2nn(-c3ccccc3)cc2/C=C\C(=O)Nc2ccc(C(=O)O)cc2)cc1`, the inhibition was 40.4%.

Consider `CCCCNC(=O)CCn1c(=S)[nH]c2cc3c(cc2c1=O)OCO3`, for which the inhibition was 55%.

In the case of `Cc1cc(-c2nc(C)c(-c3nnc(SCC(=O)Nc4ccccc4)n3C)s2)no1`, the inhibition is 5.16%.

Take `CCOC(=O)/C(C#N)=C/c1ccc(N2CCN(Cc3ccccc3)CC2)cc1`: the inhibition was 5.69%.

For `C#CCNc1ccc(C(=O)OCC)cc1`, the inhibition was -15.6%.

As to `O=S(=O)(Cc1noc(-c2ccc(OC(F)(F)F)cc2)n1)c1ccc(F)cc1`, the inhibition was -5.94%.

As to `O=C(COC(=O)CCc1nc2ccccc2c(=O)[nH]1)Nc1ccc(N2CCOCC2)cc1`, the inhibition is 12.7%.

Take `Cc1ccc(C(=O)N2CCCC(c3ccccc3)=N2)cc1`: the inhibition is 78.5% (active).

For the compound `Cn1c(SCC(=O)c2ccc(F)cc2)nnc1-c1ccccn1`, the inhibition was 6.32%.

`CC(=O)N/C(=C\c1ccc(F)cc1)C(=O)NC(Cc1ccccc1)C(=O)O` (centres undefined): the inhibition was 2.9%.

For `CN(C)C(=O)c1nc2ccc(Cl)cn2c1CNCc1cccc(OC(F)(F)F)c1`, the inhibition was -1.69%.

Regarding `CCOc1ccc(S(=O)(=O)N2CCCCCC2)c2ccccc12`, the inhibition was 71.1% (active).

`COC(=O)c1sccc1NC(=S)Nc1ccc(C)cc1`: the inhibition was 10.2%.

`CSc1nc2sc3c(c2c(=O)[nH]1)CCc1ccccc1-3`: the inhibition was 106% (active).

On to `CCC(C(=O)OCC(=O)Nc1ccccc1-c1ccccc1)c1ccccc1` (centres undefined), for which the inhibition is 6.12%.

For `Cc1nc2c(ncn2-c2ccccc2)c(=O)n1NC(=O)CN1CCCC1`, the inhibition was 9.81%.

Turning to `O=C(COc1ccccc1F)NC1CC1`, the inhibition was 40%.

As for `CCOC(=O)c1c(NC(=O)CSc2nnc(Cc3csc(N)n3)n2C)sc(C)c1C`, the inhibition was 4.17%.

Regarding `CCOC(=O)C1(S(=O)(=O)c2ccccc2)CCN(Cc2ccccc2)CC1`, the inhibition is -6.62%.

With `O=[N+]([O-])c1ccc2c(c1)C(O)n1nc(-c3ccccc3)nc1S2` (centres undefined), the inhibition is 37.2%.

Take `CC(C)NC(=O)c1ccc(Cl)cc1Cl`: the inhibition was 12.1%.

Consider `O=C(CNC(=O)c1cc(=O)[nH]c2ccccc12)Nc1ccc(F)c(F)c1`, for which the inhibition was -18.5%.

`O=C(NCc1cccnc1)Nc1cccc(NC(=O)NCc2cccnc2)c1F`: the inhibition is 7.4%.

Turning to `CC(=O)Nc1ccc(/C=N/NC(=O)c2cccs2)cc1`, the inhibition is -21.6%.

Consider `COc1ccc(Cn2c(C)c(C)c(C#N)c2NC(=O)Nc2ccc(F)cc2)cc1`, for which the inhibition was 94.3% (active).

With `CC(=O)N1CCN(CC(=O)Nc2ccc(SC(F)F)cc2)CC1`, the inhibition is 16.9%.

Regarding `CCCC(=O)NC(Nc1ccccc1OC)C(Cl)(Cl)Cl` (centres undefined), the inhibition is 21.3%.

As to `CCN1CCN(c2cc3nc(C)n(Cc4ccccc4)c(=O)c3cc2NC(=O)c2ccccc2F)CC1`, the inhibition is 95.7% (active).

In the case of `COC(=O)c1noc(C)c1-c1ccnn1C(=O)c1ccc(Cl)cc1`, the inhibition is -0.96%.

In the case of `CC(C)(C)c1ccc(NC(=O)COC(=O)CCc2nc3ccccc3c(=O)[nH]2)cc1`, the inhibition is 20%.

As to `O=S(=O)(c1cccc(-c2nnc3n2CCCCC3)c1)N1CCOCC1`, the inhibition is 7.35%.

With `Cc1ccc(Oc2cc(NC(=O)CCCn3nc(C)c([N+](=O)[O-])c3C)cc([N+](=O)[O-])c2)cc1`, the inhibition is 71.1% (active).

Turning to `C=C(C)COc1ccc(-c2nc(N)ncc2-c2ccccc2OC)c(O)c1`, the inhibition was 7.39%.

For the compound `c1ccc(-n2ncc3c(N4CCCC4)ncnc32)cc1`, the inhibition was -22.2%.

`COc1cc2[nH]c(=S)n(Cc3ccc(C)o3)c(=O)c2cc1OC`: the inhibition was 7.74%.

`C#CCOCCOCCOCCNc1nc(N2CCN(C(=O)[C@H](CCC(=O)O)n3cc(C(N)CO)nn3)CC2)nc(N2CCN(C(=O)[C@H](CCCCN)n3cc(C(N)[C@H](C)CC)nn3)CC2)n1` (some centres undefined): the inhibition was -9.04%.

As to `CCNC(=S)N1CCN(CCN=CC2=C(O)CC(C)(C)CC2=O)CC1`, the inhibition was 13%.

Regarding `CSc1nc(C)nc(C2CC2)c1C#N`, the inhibition was 15.9%.

In the case of `COc1cc(C=O)c(Br)cc1OCC(=O)NCc1ccccc1`, the inhibition was 18%.

For `CCOC(=O)N/N=C1\CC(C)S(=O)(=O)c2ccc(Cl)cc21` (centres undefined), the inhibition was -26.8%.

Regarding `COC(=O)c1scc(S(=O)(=O)C(C)(C)C)c1-n1cccc1`, the inhibition was 6.86%.

In the case of `Cc1ccc(-c2cc(C(=O)NN)n[nH]2)o1`, the inhibition is 2.15%.

For the compound `O=C(O)CCc1cccnc1`, the inhibition was 16.7%.

On to `CC1=CC(C)(C)NC(=S)N1NC(=O)c1ccccc1Cl`, for which the inhibition is -2.87%.

As for `O=C1CCC(=O)N(O)CCCCCNC(=O)CCC(=O)N(O)CCCCCNC(=O)CCC(=O)N(O)CCCCCN1`, the inhibition was 3.7%.

For `CC(=O)NNC(=O)c1csc(Cc2c(Cl)sc3ccc(Cl)cc23)n1`, the inhibition was 32.1%.

In the case of `Cc1ccc(Oc2ccc(N)cc2)cc1`, the inhibition is 37.7%.

As for `CCC(C)c1ccc(O)c(/C=N/O)c1` (centres undefined), the inhibition is 71.8% (active).

Consider `OCCCNc1nccc(-c2cc(Nc3cccc(Cl)c3)ncn2)n1`, for which the inhibition is 103% (active).

Take `Cc1cc(C)c2[nH]c(=O)c(C(c3nnnn3Cc3ccc4c(c3)OCO4)N3CCCC3)cc2c1` (centres undefined): the inhibition was -5.25%.

With `O=C(Nc1cccc([N+](=O)[O-])c1)Nc1ccc(Cl)cn1`, the inhibition is 2.82%.

As to `Cc1ccc(Nc2c3c(nc4ccccc24)CCC3)cc1`, the inhibition was 17.5%.

As for `Cc1ccc(Cn2c(SCC(=O)N/N=C/c3ccccc3OCC(=O)O)nc3ccccc32)cc1`, the inhibition is 19.7%.

With `CS(=O)(=O)c1ccc(Cl)c(NC(=O)Nc2ccccc2)c1`, the inhibition was 2.73%.

In the case of `CCc1cc(Br)ccc1NC(=O)C1CCCO1` (centres undefined), the inhibition was -17.3%.

As to `Cc1ccc(-c2cc(C(=O)N/N=C/C=C/c3ccccc3)n[nH]2)o1`, the inhibition is 13.4%.

`C/C(=N\NC(=S)NC(C)C)c1ccc(C(C)(C)C)cc1`: the inhibition is 72.1% (active).

Regarding `Cc1cccc(N2CCN(Cc3nc(C4CC4)no3)CC2)n1`, the inhibition is -7.46%.

In the case of `COc1ccc(CCNC2=CC(=O)CC(C)(C)C2)cc1`, the inhibition is 6.34%.

With `Cc1cc2c(cc1C)N(Cc1ccccc1)C1=NCCCN12`, the inhibition is 17.9%.

With `O=c1[nH]c2cccnc2n1-c1ccc([N+](=O)[O-])cc1`, the inhibition is 16.2%.

`COc1cccc(-c2nc3cc(C)ccc3o2)c1`: the inhibition was 61.7%.

Regarding `C=CCOC(=O)C1=C(C)NC(C)=C(C(=O)OCC=C)C1c1cccs1`, the inhibition is 86.8% (active).

`CCc1ccc(NC(=O)Cn2nc(C)c([N+](=O)[O-])c2C)cc1`: the inhibition is 14.9%.

As to `O=C(Cc1ccccc1)NNC1CC(=O)N(c2ccc(Br)cc2)C1=O` (centres undefined), the inhibition was 17%.

In the case of `CCOC(=O)/C=C/CN(C(=O)OC(C)(C)C)S(=O)(=O)N1CC=CC1`, the inhibition was 0.06%.

As to `CC(=O)Nc1nc2c(s1)C(=O)NCC(C)(C)C2`, the inhibition was 12.8%.

`O=C(CCn1c(=O)[nH]c2ccccc2c1=O)NCCCN1CCN(c2cccc(Cl)c2)CC1`: the inhibition was -9.62%.

For the compound `C/C(=N\OC(=O)c1ccccc1)c1c(C)nc2cc(C)ccn12`, the inhibition is 15.7%.

For the compound `Cc1c(C(=O)Nc2cccc(Cl)c2)cn2c(nc3ccccc32)c1C#N`, the inhibition was 104% (active).

As for `O=C(/C=C/c1ccc(F)cc1)Nc1cccc(S(=O)(=O)Nc2cccc(C(F)(F)F)c2)c1`, the inhibition is 103% (active).

For `O=c1c2ccccc2c(-c2ccc(F)cc2)nn1-c1ccc(C(F)(F)F)cc1`, the inhibition was 75.1% (active).

As for `CN(Cc1nc(-c2cnccn2)no1)Cc1n[nH]c2c1CCCCC2`, the inhibition is 0.16%.

`Cc1ccccc1CSc1nnc(CCCCCNC(=O)OC(C)(C)C)o1`: the inhibition was 12.7%.

On to `CCN1CCN(c2nc(Nc3cccc(F)c3)nc(N)c2[N+](=O)[O-])CC1`, for which the inhibition is 3.99%.

`CCCCCCc1cc2cc(-c3nnc(-c4ccccc4)o3)c(=O)oc2cc1O`: the inhibition is 95.9% (active).

Regarding `Cc1ccc(NC(=O)Nc2ccc3oc(C)nc3c2)cc1`, the inhibition was -9.69%.

As for `COc1ccc(Cl)cc1CSc1ncn[nH]1`, the inhibition was -7.32%.

As for `S=C(NNC(=S)NC1CC2C=CC1C2)NC1CC2C=CC1C2` (centres undefined), the inhibition was 9.31%.

As to `CCOC(=O)c1c(NC(=O)NC(C)(C)C)sc2c1CCN(C)C2`, the inhibition is 16.3%.

With `CC(C)(C)c1ccc(C(=O)NCCn2c(N)c(C#N)c3nc4ccccc4nc32)cc1`, the inhibition was 86.5% (active).

With `NS(=O)(=O)c1ccc(NC2=CC(c3ccc(F)cc3)N(c3ccc(S(N)(=O)=O)cc3)C2=O)cc1` (centres undefined), the inhibition is -15.2%.

In the case of `COCCN1C2=C(COC(C)(C)C2)C(=S)NC1c1ccccc1` (centres undefined), the inhibition was 12.9%.

On to `CN(C)C(=O)c1coc2nc3ccccc3nc12`, for which the inhibition is 20.5%.

Take `CC(C)(C)NC(=O)/C(=C/c1cccnc1)NC(=O)c1ccco1`: the inhibition was 12.6%.

With `COc1ccc(CCNC(=O)CSc2nc(C)nc3c2oc2ccccc23)cc1OC`, the inhibition was 5.77%.

Consider `Cc1cc(C(=O)N2CCC(C(=O)O)CC2)c(C(F)(F)F)o1`, for which the inhibition was 1.47%.

For the compound `CCCc1nc2ccccc2c(C(=O)OCc2nnc(-c3cc(OC)c(OC)c(OC)c3)o2)c1CC`, the inhibition is 58%.

Consider `Cc1cc(C)cc(NS(=O)(=O)c2ccc(Oc3ncc(C(F)(F)F)cc3Cl)cc2)c1`, for which the inhibition was 90.3% (active).

`Cc1ccc(-c2nn(C(C)(C)C)c3ncnc(N)c23)cc1`: the inhibition was 76.5% (active).

Turning to `Cc1nc2ccccc2cc1O`, the inhibition is -6.19%.
